This note sets out measurements from PubChem BioAssay AID1851 (National Center for Advancing Translational Sciences (NCATS), 2009).

Structures are written as SMILES. Out of some 16,000 compounds screened, about 5,100 (32%) were called active. About 25% were inconclusive and are not listed. Some of the results follow. Values without a mark were called inactive. Calls follow the shape of the dose curve; as a rule, active = well fitted curve in the direction sought with a large enough effect; inconclusive = small, poorly fitted or top-dose-only effect, or effect the other way; inactive = no such curve, though single readings can be large or run the other way.
% is scaled to controls: 0 for no effect and ±100 for the full control effect.

Sequence of Cytochrome P450 3A4 (Homo sapiens) (P08684 whole entry, looked up): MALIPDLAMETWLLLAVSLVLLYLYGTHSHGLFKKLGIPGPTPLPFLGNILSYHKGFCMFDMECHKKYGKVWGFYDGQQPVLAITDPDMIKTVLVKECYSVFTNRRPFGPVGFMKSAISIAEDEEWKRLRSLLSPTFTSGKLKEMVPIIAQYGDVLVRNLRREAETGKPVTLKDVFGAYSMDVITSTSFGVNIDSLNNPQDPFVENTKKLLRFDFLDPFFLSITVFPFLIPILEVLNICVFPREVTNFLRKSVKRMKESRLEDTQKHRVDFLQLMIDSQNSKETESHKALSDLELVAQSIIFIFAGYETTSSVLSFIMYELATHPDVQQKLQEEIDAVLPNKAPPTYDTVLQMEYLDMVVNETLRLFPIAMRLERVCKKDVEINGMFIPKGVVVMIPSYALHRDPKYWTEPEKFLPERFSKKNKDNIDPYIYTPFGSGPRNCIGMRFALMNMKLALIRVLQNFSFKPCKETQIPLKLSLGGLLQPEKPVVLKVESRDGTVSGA

This assay concerns the target Cytochrome P450 3A4 (Homo sapiens) (UniProt P08684). Put plainly: Cytochrome panel assay with activity outcomes. Particulars: recombinant CYP, pro-luciferin dealkylation, luminescence, p450-cyp3a4; series mostly up to 57.1 µM.
For the compound `COc1ccc2c(c1)C(c1ccc([N+](=O)[O-])cc1)=NNC(c1ccco1)=N2`, the AC50 is 14.1 µM (active). Consider `C#CCOC(=O)NC(/C=C/CCCC)c1ccccc1` (stereo not given), for which the AC50 is 12.6 µM (active). Consider `Cc1c(NC(=O)CN2CCN(c3ccccc3)CC2)c(=O)n(-c2ccccc2)n1C`, for which the AC50 result was “inactive”. Consider `CCn1c(C)nc2cc(C(=O)NNS(=O)(=O)c3ccccc3F)ccc21`, for which the AC50 entry is “inactive”. Take `Cc1c(Cl)c(S(N)(=O)=O)cc2c1=NC=NS=2(=O)O`: the activity, negative = inhibition is -13% [at 11.4 µM].

Consider `CN(C)c1ccc(-c2cncnc2Nc2ccc(F)cc2)cc1`, for which the AC50 was 0.794 µM (active). Consider `O=c1oc2ccccc2cc1-c1csc(NN=C2CCCCC2)n1`, for which the AC50 is 3.98 µM (active).

Take `CC(NC(=O)Cn1cnc([N+](=O)[O-])n1)c1ccccc1` (stereo not given): the AC50 entry is “inactive”. With `CCOC(OCC)P(=O)(O)CCCNCc1ccc(Cl)c(Cl)c1`, the AC50 entry was “inactive”.

As to `O=C(O)CCNc1ncnc2nc[nH]c12`, the activity, negative = inhibition is -0.12% [at 11.4 µM].

Regarding `CCOC(=O)/C(C(N)=NCCCO)=C(/O)c1ccccc1`, the AC50 result was “inactive”.

With `CC1(C)OC[C@@H]2O[C@H](n3cnc4c(N)nc(Cl)nc43)[C@@H](OS(C)(=O)=O)[C@@H]2O1`, the activity, negative = inhibition was -4.98% [at 11.4 µM]. Still for that read-out and setting: the same measure for `C/C(=N/NC(=O)c1ccc(NC(=O)c2ccc(F)cc2)cc1)c1ccccc1`: 15.1% [at 0.457 µM].

Turning to `C[C@@H]1CN2[C@H](c3ccc(Br)cc3)[C@H](C)CC[C@H]2C(=O)O1`, the activity, negative = inhibition was -28.2% [at 11.4 µM]. Regarding `CCc1ccc(N(C(=O)c2csnn2)C(C(=O)NC(C)(C)C)c2ccncc2)cc1` (stereo not given), the AC50 was 3.98 µM (active). Take `Cc1noc(C)c1-c1ccc2ncnc(NCc3cccnc3)c2c1`: the half-maximal activity concentration (AC50) was 2.51 µM (active). With `Cc1cccc(NC(=O)CCS(=O)(=O)c2cccc3nsnc23)c1C`, the activity, negative = inhibition was -25.6% [at 2.29 µM].

In the case of `O=C1C2ON(c3ccccc3)C(c3ccncc3)C2C(=O)N1c1ccccc1` (stereo not given), the AC50 is 14.1 µM (active). As for `N[C@@H](Cc1ccnnc1)C(=O)O`, the activity, negative = inhibition is -3.75% [at 11.4 µM].

As to `O=C(N/N=C/C1C(c2ccccc2)C1(Cl)Cl)c1cccc(Br)c1` (stereo not given), the AC50 was 12.6 µM (active). Turning to `COc1ccc(CNc2ccnc(-c3ccccc3C(F)(F)F)n2)c(OC)c1`, the AC50 was 3.16 µM (active). For `CC(C)(C)c1ccc(OCC(=O)NNC(=O)Cc2cccs2)cc1`, the concentration at half-maximal activity (AC50) was 3.98 µM (active). The same measure, in the same setting: under `O=C(Nc1cccc(F)c1)N1CCC2(CC1)CCN(C(=O)c1cnccn1)CC2` stands “inactive”; under `COc1cccc(C2=NOC(C(=O)NCCN3CCOCC3)C2)c1` (stereo not given), “inactive”; under `Nc1ccc(Oc2ccc3nc(-c4ccccc4)c(-c4ccc([N+](=O)[O-])cc4)nc3c2)cc1`, 3.55 µM (active).
